From PubChem BioAssay
In the library only some 5.7% were active in any assay of this set; here they are far more common.
DAX1 inh-1: inhibits human nuclear receptor DAX1 | 340,000 compounds, 0.99% hits | inhibition, % at 6.75 µM | HEK293 Gal4-DAX1 luciferase reporter, luminescence | P51843 | AID 504766;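 active = inhibition above the mean over all tested compounds plus 3 SD, cut at about 4.2% in these data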;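 note: inhibition shows as a rise in luminescence from relieved DAX1 repression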
DAX1 inh-2: blocks DAX1 repression of SF-1 activated StAR promoter | 370,000 compounds, 1.1% hits | AID 652010 | inhibition, % at 6.8 µM | HEK293T StAR-luciferase reporter, SF-1/DAX-1 repression relief;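 active = inhibition above the mean over all tested compounds plus 3 SD, cut at about 3.6% in these data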;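 note: higher inhibition means more luminescence from relief of DAX-1 repression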
AHR act: activators of human aryl hydrocarbon receptor; 320,000 compounds, 2.5% hits; P35869; AHR-responsive luciferase reporter cells, luminescence; activation, % at 5 µM; in the data active = activation above about 47%
Target sequence (P35869 whole entry, looked up): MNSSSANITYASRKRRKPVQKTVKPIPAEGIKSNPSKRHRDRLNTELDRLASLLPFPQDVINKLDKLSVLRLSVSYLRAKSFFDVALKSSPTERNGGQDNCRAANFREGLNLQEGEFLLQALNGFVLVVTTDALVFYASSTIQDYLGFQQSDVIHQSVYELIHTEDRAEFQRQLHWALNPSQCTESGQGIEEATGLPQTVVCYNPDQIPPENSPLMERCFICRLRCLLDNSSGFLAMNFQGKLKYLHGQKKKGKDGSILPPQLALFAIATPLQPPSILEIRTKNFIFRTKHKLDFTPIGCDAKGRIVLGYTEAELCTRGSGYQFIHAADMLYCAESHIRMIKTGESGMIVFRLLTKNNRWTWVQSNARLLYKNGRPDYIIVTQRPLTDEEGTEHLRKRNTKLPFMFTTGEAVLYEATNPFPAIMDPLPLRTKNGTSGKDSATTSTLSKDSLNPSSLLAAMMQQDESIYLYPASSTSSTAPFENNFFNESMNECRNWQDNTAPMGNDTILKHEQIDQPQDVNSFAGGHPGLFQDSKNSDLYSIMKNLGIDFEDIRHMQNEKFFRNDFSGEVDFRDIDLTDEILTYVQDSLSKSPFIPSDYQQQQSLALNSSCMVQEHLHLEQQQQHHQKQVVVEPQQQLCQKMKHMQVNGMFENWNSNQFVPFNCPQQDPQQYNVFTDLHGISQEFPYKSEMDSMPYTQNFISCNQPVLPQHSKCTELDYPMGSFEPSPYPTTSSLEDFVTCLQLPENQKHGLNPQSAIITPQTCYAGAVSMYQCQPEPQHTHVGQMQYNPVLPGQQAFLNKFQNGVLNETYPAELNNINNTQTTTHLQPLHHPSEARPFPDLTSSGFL
hgDAF12 agonist: hgDAF-12 agonism, primary luciferase screen; HEK293 GAL4-hgDAF12 UAS-luciferase reporter, agonist luminescence; normalized to butyrate control; AID 687014; activation, % at 6.8 µM; 370,000 compounds, 1.8% hits;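 active = activation above a cutoff set at the mean of all screened compounds plus 3 SD, cut at about 10% in these data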
ssDAF-12 act: S. stercoralis DAF-12 activation, primary screen; HEK293 ssDAF-12/GRIP1 lit1-tk-luc reporter, luminescence; % of 3 µM dafachronic acid response; activation, % at 6.8 µM; 370,000 compounds, 1% hits;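 active = activation above the mean over all tested compounds plus 3 SD, cut at about 0.9% in these data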
hcDAF-12 act: activates DAF-12 receptor from parasite H. contortus | HEK293 hcDAF-12 lit1-tk-luc reporter, luminescence; 0% DMSO, 100% Δ7-dafachronic acid | activation, % at 6.8 µM | 370,000 compounds, 1.4% hits;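 active = activation above the mean of all tested compounds plus 3 SD, cut at about 5.5% in these data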
A number is an active result; – = inactive; · = no result shown.

SMILES	DAX1 inh-1	DAX1 inh-2	AHR act	hgDAF12 agonist	ssDAF-12 act	hcDAF-12 act
O=C(NCc1ccccc1Cl)C(=O)NCC1OCCN1S(=O)(=O)c1cccs1 (stereo not drawn)	–	–	–	–	–	–
COc1cccc(NC(=O)c2cccc(C(=O)Nc3cccc(OC)c3)n2)c1	–	–	–	–	–	–
Cn1cc(C(=O)N/N=C/c2cc(Br)cs2)c2ccccc21	·	·	50.3	·	·	·
COc1cccc(CNC(=O)CN(C)S(=O)(=O)c2ccc(Br)s2)c1	10	–	–	–	–	–
O=C1NC[C@@H](CCCCN2CCN(CCc3ccccc3)C(=O)C2=O)N(Cc2ccccc2)C1=O	·	–	·	–	–	–
CCc1cc(=O)oc2cc(C)cc(OC(C)C(=O)NCCCn3ccnc3)c12 (stereo not drawn)	–	–	–	–	–	–
COc1ccc(OC)c(NC(=O)c2cc3ccccc3o2)c1	–	–	61	–	–	–
COc1ccc2c(c1)oc1c(SCc3nc4ccccc4[nH]3)nc(C)nc12	–	–	54	–	–	–
COC(=O)c1ccc2c(c1)N(C)CCS2	4.4	–	–	–	–	–
COc1cc(C(=O)O/N=C(\N)c2cccc([N+](=O)[O-])c2)cc(OC)c1OC	5.1	–	–	–	–	–
COC(=O)CC1CCc2cc(C)cc(C(=O)CC(C)C)c2O1 (stereo not drawn)	·	·	·	–	–	–
O=c1c(OC2OC(CO)C(O)C(O)C2OC2OC(CO)C(O)C(O)C2O)c(-c2ccc(O)cc2)oc2cc(O)cc(O)c12 (stereo not drawn)	4.6	–	–	–	–	–
COc1ccc(C(CNC(=O)c2oc3c(Cl)cccc3c2C)N2CCCC2)cc1 (stereo not drawn)	–	–	49.8	–	–	–
CC(C)(Oc1ccc(Br)cc1Cl)C(=O)Nc1ccon1	–	–	–	–	–	–
Cc1ccc2nc(-c3ccc(NC(=O)CSc4ccccc4)cc3)[nH]c2c1	–	–	–	–	–	–
COc1ccc(C(CNC(=O)c2ccc(NS(=O)(=O)c3ccc(F)c(C)c3)cc2)N2CCOCC2)cc1 (stereo not drawn)	–	–	–	–	–	–
COc1ccc(OC)c(NC(=O)C(C#N)=Cc2ccco2)c1	–	–	·	–	–	–
CC(=O)NS(=O)(=O)c1ccc(NC(=O)/C=C/c2cn(-c3ccccc3)nc2-c2ccccc2)cc1	–	–	–	–	–	–
Cc1ccc(-c2nc(C3CCCN(S(=O)(=O)c4ccc(C)c(C)c4)C3)no2)cc1 (stereo not drawn)	·	–	·	–	1.0	–
COc1ccc(C(=O)Nc2ccc(C)cn2)c(OC)c1	–	–	49	–	–	–
CC1CC(O)C(C)CN1 (stereo not drawn)	5.4	–	·	–	–	–
Cc1cccc2nc(-c3ccco3)oc(=O)c12	–	–	–	–	–	–
NNC(=O)c1nnsc1-c1csnn1	–	–	·	10.5	–	–
COc1ccc(OC)c(NC(=O)c2cc3c(=O)n4ccccc4nc3n2C)c1	–	–	–	–	–	–
N#C/C(=C\c1ccccc1[N+](=O)[O-])C(=O)NCc1ccccc1	4.5	–	–	–	–	–
SMILES	DAX1 inh-1	DAX1 inh-2	AHR act	hgDAF12 agonist	ssDAF-12 act	hcDAF-12 act
C[C@H]1CN([C@@H](C)CO)C(=O)CCCn2nncc2CO[C@@H]1CN(C)S(=O)(=O)c1cccs1	·	–	·	–	–	–
CCOC(=O)N1CCC(NC(=O)CS(=O)Cc2nc(-c3ccc(Cl)cc3)oc2C)CC1 (stereo not drawn)	–	–	–	–	–	–
O=C1c2ccccc2C(c2nnnn2-c2ccc3c(c2)OCCO3)N1CCCn1ccnc1 (stereo not drawn)	·	3.9	·	–	–	–
O=S(=O)(c1ccc(F)cc1)N1CCN=C1SCc1cccnc1	7.1	–	–	–	–	–
COc1ccc(OC)c(NC(=S)N(CCc2c(C)[nH]c3ccccc23)Cc2cccs2)c1	–	–	50	–	–	–
O=C(Nc1cc(NC(=O)c2ccccc2F)ccc1Cl)c1ccccc1	–	–	79	–	–	–
O=C(O)c1cccc([N+](=O)[O-])c1C(=O)Nc1ccc2ccccc2c1	–	–	60	–	1.8	6.5
CCN(CC(=O)Nc1ccc(OC)cc1)C(=O)c1oc2c(Cl)cccc2c1C	–	–	53.0	–	–	–
Cc1ccc(NS(=O)(=O)c2ccc(N/N=C/c3ccncc3)c([N+](=O)[O-])c2)c(C)c1	–	–	48	–	–	–
CCOc1ccnc2c1c(=O)n(Cc1cc(OC)cc(OC)c1)c(=O)n2C	–	–	–	–	–	–
COc1ccc(OC)c(/C=N/N(C)c2ccccc2)c1	–	–	–	–	–	–
COc1ccccc1C(=O)Nc1nc2cc3c(cc2s1)OCO3	–	–	–	12.3	–	–
O=c1[nH]c(/C(Cl)=C/c2cc(Cl)ccc2O)nc2cc(Cl)ccc12	–	–	–	–	–	–
Nc1nc2ccccc2cc1-c1cccs1	5.4	–	–	–	–	–
COc1cccc(NC(=O)c2ccccc2F)c1	–	–	–	10.7	–	–
COc1cc(OC)cc(C(=O)NC(=S)NNC(=O)c2cnccn2)c1	–	–	–	–	–	–
Cc1ccc(OCc2nnc(N)s2)cc1	–	–	–	10.6	–	–
CCC(=O)Nc1cccc(NC(=S)NC(=O)c2ccccc2)c1	–	–	–	12.7	–	–
O=C(Nc1ccc(F)cc1)c1cccc2ccccc12	–	–	57	–	–	–
O=C(c1cc2c(s1)-c1ccccc1OC2)N1CCN(c2ccccn2)CC1	5.4	–	–	–	–	–
CCN1CCCCC(NC(=O)c2ccc(F)cc2)C1=O (stereo not drawn)	·	–	·	–	–	–
C#CCOc1ccccc1C(=O)NNc1ccc([N+](=O)[O-])cc1[N+](=O)[O-]	·	–	·	–	–	–
CCOC(=O)C1(Cc2cccc(F)c2)CCN(C(=O)c2cnc(C)cn2)CC1	–	–	–	–	–	–
Cn1nnnc1SCc1cccc2ccccc12	–	–	–	–	–	–
COc1ccc(CCCc2nnc(SCc3nc4ccccc4c(=O)[nH]3)n2C)c(C)c1	–	–	–	–	–	–
SMILES	DAX1 inh-1	DAX1 inh-2	AHR act	hgDAF12 agonist	ssDAF-12 act	hcDAF-12 act
COc1ccccc1/C=C1\C(=O)Nc2ccccc21	–	–	·	–	–	–
CC(C)n1nnnc1C1c2ccccc2C(=O)N1CCOc1ccccc1 (stereo not drawn)	·	–	·	13	–	–
Cc1nn(-c2ccccc2)nc1C(=O)c1c(C)[nH]n(-c2ccccc2)c1=O	–	–	–	–	–	–
O=c1n(-c2ccc(Br)cc2)cnn1-c1ncccc1[N+](=O)[O-]	4.3	–	–	–	–	–
COc1cccc(C(=O)Nc2ccc(N(C)C)cc2)c1OC	–	–	–	12.3	–	–
O=C(NC(=Nc1nc2ccccc2o1)NC(=O)c1ccccc1)c1ccccc1	–	–	–	–	–	–
O=C(Cn1ncc(Cl)c(Cl)c1=O)c1ccc(Cl)cc1	–	–	–	–	–	–
